Common to all, as to assay: DAPPL (digital affinity profiling via proximity ligation, sequencing); 10 mM Tris-HCl pH 7.5, 50 mM NaCl, 1 mM DTT, 4% glycerol, room temperature, 30 min; GST-TFs on glutathione beads, 16-mer random dsDNA library, 0.1% formaldehyde crosslink after washing; high values mean tight binding
Holding throughout (conditions): protein: recombinant; tags: N-terminal GST; dsDNA, one strand shown

One test addresses T1, ERF (Homo sapiens, UniProt P50548 1-548).
T1 sequence: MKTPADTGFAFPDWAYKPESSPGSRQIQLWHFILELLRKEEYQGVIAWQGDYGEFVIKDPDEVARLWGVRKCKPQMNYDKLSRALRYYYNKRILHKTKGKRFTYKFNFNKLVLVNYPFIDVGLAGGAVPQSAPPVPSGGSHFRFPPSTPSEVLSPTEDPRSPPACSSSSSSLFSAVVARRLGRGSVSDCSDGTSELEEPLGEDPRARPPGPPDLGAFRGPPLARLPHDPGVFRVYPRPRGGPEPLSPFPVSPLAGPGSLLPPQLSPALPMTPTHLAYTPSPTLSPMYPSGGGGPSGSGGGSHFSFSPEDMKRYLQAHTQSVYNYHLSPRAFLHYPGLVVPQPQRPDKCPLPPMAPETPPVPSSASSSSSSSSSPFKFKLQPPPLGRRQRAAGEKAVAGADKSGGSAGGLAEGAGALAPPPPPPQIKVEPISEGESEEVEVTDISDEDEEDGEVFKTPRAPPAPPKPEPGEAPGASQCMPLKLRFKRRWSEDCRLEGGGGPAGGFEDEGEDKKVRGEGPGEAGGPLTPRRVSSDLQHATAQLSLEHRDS
Summed up: (§1)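 Beads coated with glutathione captured GST-fused human transcription factors that had been expressed in yeast, and the factors were then given DNA barcodes and pooled with a tag-only sample. The pools were incubated with 200 nmole of a random double-stranded 16-mer DNA library in Tris/NaCl/DTT/glycerol buffer for 30 min at room temperature, washed, crosslinked with 0.1% formaldehyde and proximity-ligated with BsaI/T4 ligase at 37 °C for 1 h. PCR amplification and Illumina NextSeq500 sequencing came last. Binding signal is each hexamer's read frequency for a factor divided by its frequency for the tag-only sample.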

Another test deals with T2, ETV3L (Homo sapiens, UniProt Q6ZN32 1-361).
T2 sequence: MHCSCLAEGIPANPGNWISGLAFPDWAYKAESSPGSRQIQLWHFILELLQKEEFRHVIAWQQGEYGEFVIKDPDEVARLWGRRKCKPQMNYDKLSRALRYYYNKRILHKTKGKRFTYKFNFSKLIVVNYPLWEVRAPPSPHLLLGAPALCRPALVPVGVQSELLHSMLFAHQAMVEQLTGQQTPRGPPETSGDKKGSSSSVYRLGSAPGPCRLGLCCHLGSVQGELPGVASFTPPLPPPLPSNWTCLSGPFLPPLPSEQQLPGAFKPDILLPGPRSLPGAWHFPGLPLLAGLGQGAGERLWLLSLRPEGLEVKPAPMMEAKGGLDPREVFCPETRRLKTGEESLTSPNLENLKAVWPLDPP
The gist of the method: as §1

The next test addresses T3, ETS2 (Homo sapiens, UniProt P15036 1-469).
T3 sequence: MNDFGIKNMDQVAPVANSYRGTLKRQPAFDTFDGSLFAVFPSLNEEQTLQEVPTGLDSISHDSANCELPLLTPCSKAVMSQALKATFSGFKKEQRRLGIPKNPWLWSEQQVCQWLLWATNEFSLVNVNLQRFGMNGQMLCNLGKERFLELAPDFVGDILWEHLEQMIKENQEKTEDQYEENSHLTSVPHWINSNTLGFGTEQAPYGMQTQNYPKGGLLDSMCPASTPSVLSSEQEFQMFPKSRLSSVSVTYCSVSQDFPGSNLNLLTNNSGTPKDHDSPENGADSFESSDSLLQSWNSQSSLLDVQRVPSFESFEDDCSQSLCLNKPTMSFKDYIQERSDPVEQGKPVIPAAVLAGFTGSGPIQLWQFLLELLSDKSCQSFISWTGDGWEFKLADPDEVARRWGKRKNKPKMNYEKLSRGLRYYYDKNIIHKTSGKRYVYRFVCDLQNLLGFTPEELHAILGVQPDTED
The gist of the method:
as §1

The target of a further test is T4, SPDEF (Homo sapiens, UniProt O95238 1-335).
T4 sequence: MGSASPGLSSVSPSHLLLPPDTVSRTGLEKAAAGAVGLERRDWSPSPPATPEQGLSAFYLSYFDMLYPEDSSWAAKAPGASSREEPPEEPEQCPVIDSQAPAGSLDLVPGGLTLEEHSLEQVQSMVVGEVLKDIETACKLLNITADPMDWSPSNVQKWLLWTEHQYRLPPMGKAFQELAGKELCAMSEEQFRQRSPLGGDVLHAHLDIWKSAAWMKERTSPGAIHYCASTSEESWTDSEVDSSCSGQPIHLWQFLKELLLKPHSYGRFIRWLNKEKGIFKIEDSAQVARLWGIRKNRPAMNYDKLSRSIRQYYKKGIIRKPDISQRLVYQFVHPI
Summed up:
as §1

The next test concerns the target T5, ETV7 (Homo sapiens, UniProt Q9Y603 1-341).
T5 sequence: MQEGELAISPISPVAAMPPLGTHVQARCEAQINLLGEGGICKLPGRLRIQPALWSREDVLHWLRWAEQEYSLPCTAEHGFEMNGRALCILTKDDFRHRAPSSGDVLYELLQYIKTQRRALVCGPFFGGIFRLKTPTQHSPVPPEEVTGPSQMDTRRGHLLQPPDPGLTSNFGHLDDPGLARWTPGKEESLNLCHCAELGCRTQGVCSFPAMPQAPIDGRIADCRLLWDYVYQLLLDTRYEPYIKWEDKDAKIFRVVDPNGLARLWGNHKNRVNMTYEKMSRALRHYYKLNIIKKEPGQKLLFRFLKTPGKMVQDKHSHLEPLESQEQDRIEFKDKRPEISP
The gist of the method: as §1

Another test addresses T6, ELF5 (Homo sapiens, UniProt Q9UKW6-2 1-255).
T6 sequence: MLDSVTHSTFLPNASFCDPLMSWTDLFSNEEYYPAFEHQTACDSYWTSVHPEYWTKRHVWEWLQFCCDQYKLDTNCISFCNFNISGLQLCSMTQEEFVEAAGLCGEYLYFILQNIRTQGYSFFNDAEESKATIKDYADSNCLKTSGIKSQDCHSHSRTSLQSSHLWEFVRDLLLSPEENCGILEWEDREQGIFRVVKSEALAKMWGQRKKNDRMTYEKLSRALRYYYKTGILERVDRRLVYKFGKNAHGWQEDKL
Summed up: as §1

The target in the next test is T7, ETV3 (Homo sapiens, UniProt P41162-2 1-143).
T7 sequence: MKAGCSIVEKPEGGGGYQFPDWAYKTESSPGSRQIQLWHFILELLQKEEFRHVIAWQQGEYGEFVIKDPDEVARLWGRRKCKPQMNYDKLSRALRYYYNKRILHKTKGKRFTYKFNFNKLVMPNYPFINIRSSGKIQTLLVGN
The gist of the method: as §1

For the next test, the target named is ETV6 (Homo sapiens, UniProt P41212 1-452). The gist of the method: as §1
Sequence of ETV6 (P41212 whole entry): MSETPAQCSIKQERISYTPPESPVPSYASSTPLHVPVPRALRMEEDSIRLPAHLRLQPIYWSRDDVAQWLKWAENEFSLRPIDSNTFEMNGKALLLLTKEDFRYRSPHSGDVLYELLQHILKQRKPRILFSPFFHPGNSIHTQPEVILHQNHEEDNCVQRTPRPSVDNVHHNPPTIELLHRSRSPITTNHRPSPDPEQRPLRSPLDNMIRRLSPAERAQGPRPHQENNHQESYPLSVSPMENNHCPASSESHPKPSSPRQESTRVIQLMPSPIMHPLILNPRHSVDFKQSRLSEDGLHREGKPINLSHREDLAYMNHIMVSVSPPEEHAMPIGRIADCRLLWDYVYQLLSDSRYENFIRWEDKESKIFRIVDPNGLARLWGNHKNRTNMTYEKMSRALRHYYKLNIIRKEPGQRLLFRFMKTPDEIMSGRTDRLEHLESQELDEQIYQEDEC

For the sequence CGAGCA, the binding signal was 1.17 fold enrichment (6-mer frequency, TF over GST control) in the test with ERF; 1.13 fold enrichment (6-mer frequency, TF over GST control) in the test with ETV3L; 1.06 fold enrichment (6-mer frequency, TF over GST control) in the test with ETS2; 1.18 fold enrichment (6-mer frequency, TF over GST control) in the test with SPDEF; 1.06 fold enrichment (6-mer frequency, TF over GST control) with ETV7; 1.03 fold enrichment (6-mer frequency, TF over GST control) in the test with ELF5. In addition, the binding signal in the test with ETV3 was 1.04 fold enrichment (6-mer frequency, TF over GST control); in the test with ETV6, 1.06 fold enrichment (6-mer frequency, TF over GST control).

Turning to GCTGCT, the binding signal with ERF is 1.11 fold enrichment (6-mer frequency, TF over GST control); in the test with ETV3L, 1.43 fold enrichment (6-mer frequency, TF over GST control); in the test with ETS2, 1.43 fold enrichment (6-mer frequency, TF over GST control); in the test with SPDEF, 1.21 fold enrichment (6-mer frequency, TF over GST control); in the test with ETV7, 1.21 fold enrichment (6-mer frequency, TF over GST control); with ELF5, 1.23 fold enrichment (6-mer frequency, TF over GST control). Further, the binding signal is 1.2 fold enrichment (6-mer frequency, TF over GST control) with ETV3 and 1.27 fold enrichment (6-mer frequency, TF over GST control) in the test with ETV6.

Regarding GCTCGT, the binding signal with ERF is 1.2 fold enrichment (6-mer frequency, TF over GST control); with ETV3L, 1.23 fold enrichment (6-mer frequency, TF over GST control); in the test with ETS2 it was 1.12 fold enrichment (6-mer frequency, TF over GST control); with SPDEF, 1.15 fold enrichment (6-mer frequency, TF over GST control); in the test with ETV7, 1.11 fold enrichment (6-mer frequency, TF over GST control); with ELF5 it was 1.1 fold enrichment (6-mer frequency, TF over GST control). For the same sequence, the binding signal with ETV3 was 1.15 fold enrichment (6-mer frequency, TF over GST control); with ETV6, 1.16 fold enrichment (6-mer frequency, TF over GST control).

CCTTGT: the binding signal with ERF was 1.29 fold enrichment (6-mer frequency, TF over GST control); with ETV3L, 1.05 fold enrichment (6-mer frequency, TF over GST control); with ETS2, 1.26 fold enrichment (6-mer frequency, TF over GST control); with SPDEF, 1.37 fold enrichment (6-mer frequency, TF over GST control); in the test with ETV7 it was 1.19 fold enrichment (6-mer frequency, TF over GST control); with ELF5, 1.52 fold enrichment (6-mer frequency, TF over GST control). Besides, the binding signal in the test with ETV3 is 1.31 fold enrichment (6-mer frequency, TF over GST control); in the test with ETV6, 1.06 fold enrichment (6-mer frequency, TF over GST control).

AAATGG: the binding signal with ERF was 1.49 fold enrichment (6-mer frequency, TF over GST control); with ETV3L, 1.54 fold enrichment (6-mer frequency, TF over GST control); with ETS2, 1.54 fold enrichment (6-mer frequency, TF over GST control); in the test with SPDEF, 1.41 fold enrichment (6-mer frequency, TF over GST control); with ETV7, 1.38 fold enrichment (6-mer frequency, TF over GST control); with ELF5, 1.52 fold enrichment (6-mer frequency, TF over GST control). Besides, the binding signal is 1.5 fold enrichment (6-mer frequency, TF over GST control) in the test with ETV3 and 1.47 fold enrichment (6-mer frequency, TF over GST control) with ETV6.

As to ATTTGT, the binding signal in the test with ERF is 1.34 fold enrichment (6-mer frequency, TF over GST control); in the test with ETV3L, 1.35 fold enrichment (6-mer frequency, TF over GST control); with ETS2 it was 1.36 fold enrichment (6-mer frequency, TF over GST control); in the test with SPDEF it was 1.33 fold enrichment (6-mer frequency, TF over GST control); in the test with ETV7 it was 1.34 fold enrichment (6-mer frequency, TF over GST control); in the test with ELF5 it was 1.26 fold enrichment (6-mer frequency, TF over GST control). The binding signal with ETV3 was 1.4 fold enrichment (6-mer frequency, TF over GST control); in the test with ETV6 it was 1.29 fold enrichment (6-mer frequency, TF over GST control).

Consider CAGCTT, for which the binding signal was 1.28 fold enrichment (6-mer frequency, TF over GST control) with ERF; 1.2 fold enrichment (6-mer frequency, TF over GST control) with ETV3L; 1.21 fold enrichment (6-mer frequency, TF over GST control) in the test with ETS2; 1.24 fold enrichment (6-mer frequency, TF over GST control) with SPDEF; 1.15 fold enrichment (6-mer frequency, TF over GST control) in the test with ETV7; 1.11 fold enrichment (6-mer frequency, TF over GST control) in the test with ELF5. Further, the binding signal with ETV3 was 1.21 fold enrichment (6-mer frequency, TF over GST control); with ETV6 it was 1.11 fold enrichment (6-mer frequency, TF over GST control).

For the sequence GATGCC, the binding signal with ERF is 1.36 fold enrichment (6-mer frequency, TF over GST control); with ETV3L it was 1.39 fold enrichment (6-mer frequency, TF over GST control); in the test with ETS2, 1.33 fold enrichment (6-mer frequency, TF over GST control); in the test with SPDEF it was 1.52 fold enrichment (6-mer frequency, TF over GST control); in the test with ETV7 it was 1.27 fold enrichment (6-mer frequency, TF over GST control); with ELF5, 1.35 fold enrichment (6-mer frequency, TF over GST control). In addition, the binding signal in the test with ETV3 was 1.39 fold enrichment (6-mer frequency, TF over GST control); with ETV6, 1.32 fold enrichment (6-mer frequency, TF over GST control).

The record behind these values is paper PMC7862700, “An all-to-all approach to the identification of sequence-specific readers for epigenetic DNA modifications on cytosine”.
